Measured values as given in PubChem BioAssay (NCI).
This is part of a sample that, as a whole, favours compounds with a hit. Of some 79,000 tested, about 15% had one in any assay. Active and inactive are the calls of the source. Rule as the data show it: active = growth inhibition above about 70%; inactive = the rest.

Assay: NCI Yeast Anticancer Drug Screen. Data for the rad50EPP+ strain (AID 151);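 also: 0% = growth of vehicle-treated control cultures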
Conditions: S. cerevisiae rad50 mutant strain, hits give high values
Description: Growth inhibition of yeast strains with defined genetic alterations is measured as a screen for potential anti-cancer activity. Selected strains with alterations in DNA damage repair or cell cycle control were exposed to compounds and growth inhibition was measured relative to vehicle treated controls. The strain used in this assay is rad50EPP+

Measured: growth inhibition

Cc1oc2ccccc2c(=O)c1Cn1nnc2ccccc21
inactive: at 1.2 µM -1% | at 3.7 µM 3% | at 11.0 µM 8% | at 33.0 µM 17% | at 100.0 µM 35%

CCCCCCCN1C(=O)c2ccccc2C1=O
inactive: at 1.2 µM 0% | at 3.7 µM -1% | at 11.0 µM 8% | at 33.0 µM 25% | at 100.0 µM 35%

CC1(C)OC(=O)C(=Cc2ccc([N+](=O)[O-])s2)C(=O)O1
inactive: at 1.2 µM -17% | at 3.7 µM -20% | at 11.0 µM -2%
active: at 33.0 µM 86% | at 100.0 µM 88%

Cc1ccc(S(=O)(=O)N/N=C/C(Br)=C(/Br)C(=O)O)cc1
active: at 11.0 µM 80% | at 33.0 µM 96% | at 100.0 µM 82%
inactive: at 1.2 µM 28% | at 3.7 µM 46%

CC1(C)CC(=O)C(C(=O)Nc2cccs2)=C(O)C1
inactive: at 1.2 µM -56% | at 3.7 µM -63% | at 11.0 µM -53% | at 33.0 µM 18%
active: at 100.0 µM 98%

CCN(CC)CCC(=O)Nc1ccc2sc3ccccc3c(=O)c2n1
active: at 11.0 µM 89% | at 33.0 µM 94% | at 100.0 µM 94%
inactive: at 1.2 µM 25% | at 3.7 µM 66%

O=C(c1ccccc1)[C@H]1Nc2ccc(Cl)cc2[C@H]2OCCC[C@@H]12
inactive: at 1.2 µM -16% | at 3.7 µM -20% | at 11.0 µM -25% | at 33.0 µM -2% | at 100.0 µM 14%

CCCNC(=O)OCc1c(COC(=O)NCCC)c(-c2ccc(Cl)c(Cl)c2)n2c1CCC2
inactive: at 1.2 µM -4% | at 3.7 µM 0% | at 11.0 µM -6% | at 33.0 µM 8% | at 100.0 µM 5%
